Out of some 1,900 compounds screened, fewer than 10 were called active. Not shown: some 39% with an inconclusive outcome.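 The calls were made as follows: active = Green signal of the normal strain falls at least twice as much as red signal of the resistant mutant, with overall culture growth loss under a set limit; inconclusive = no clear call, values can overlap the other calls; inactive = the rest.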 A selection follows.
Experiments:
[1] = growth inhibition of wild-type GFP E. coli, dose response, h38 mutant RFP, cherry-pick (AID 977622); details: 24 h; activity change: E. coli mixed culture, total growth OD600 at 50 uM, at 50 µM; E. coli WT ribosome GFP fluorescence, mixed culture, at 50 µM (top of the series)
[2] = test system: E. coli h38 humanized mutant ribosome RFP fluorescence, mixed culture, 24 h; test: as above; details: h38 mutant RFP at 50 uM; at 50 µM

Row | Compound | activity change [1] | outcome [1] | activity change [2]
1 | CCc1ccc(CN2CCCC(CNS(=O)(=O)c3ccc(OC)cc3)C2)cc1 (stereo unspecified) | -13.3% | inactive | 9.56%
2 | COc1ccc(OC)c(NC(=O)COc2ccc(S(=O)(=O)NC(C)C)cc2)c1 | -14.2% | inactive | –
3 | O=C1CCCc2ccccc2N1Cc1ccccc1 | -14.6% | inactive | –
4 | Cc1cccc(CN2C(=O)c3ccccc3Sc3ccc(C(=O)O)cc32)c1 | -13.7% | inactive | –
5 | Cc1noc(C)c1NC(=O)Nc1ccc2c(c1)C(=O)N([C@@H](C)CO)C[C@@H](C)[C@H](CN(C)C(=O)Nc1ccc3c(c1)OCO3)OCCCC[C@@H](C)O2 | -13.2% | inactive | 26.4%
6 | C=CCn1c(C)cc(C(=O)CSc2nnc(C3CC3)n2C2CC2)c1C | -20.6% | inactive | -37.4%
7 | CN(C)S(=O)(=O)N1CCN(c2ccccc2Cl)CC1 | -14.9% | inactive | -15.7%
8 | O=C(c1ccc(-n2cccn2)cc1)N1CCc2ccccc2C1 | -28.7% | inactive | -27.7%
9 | Cc1onc(-c2ccccc2Cl)c1C(=O)Nc1ccc(Cl)cn1 | -9.88% | inactive | –
10 | COc1cc(C#N)ccc1OCC(=O)Nc1cccc(S(=O)(=O)N2CCCC2)c1 | -1.82% | inactive | -20.8%
11 | COc1ccc(C2CC(=O)Oc3cc(C)cc(C)c32)cc1 (stereo unspecified) | -0.711% | inactive | 12.7%
12 | O=C(Nc1cc(S(=O)(=O)N2CCOCC2)ccc1N1CCOCC1)c1ccc([N+](=O)[O-])s1 | -3.16% | inactive | 13.2%
13 | COc1ccccc1Cc1c(-c2ccc(F)cc2)nc2ccc(Br)cn12 | -10.3% | inactive | –
14 | CN(C)CCNc1ncnc2c1sc1nc(N3CCCC3)c3c(c12)CC(C)(C)OC3 | -21.5% | inactive | -11.2%
15 | Cc1ccccc1NC(=O)c1ccccc1N(C)S(=O)(=O)c1ccccc1 | -14.8% | inactive | -11.7%
16 | O=C1OC[C@@H]2CCCN2C(=O)[C@@H](CC(=O)N(CCO)Cc2ccccc2)C/C=C\C[C@H]1Cc1ccc(F)cc1 | -20.1% | inactive | -35.1%
17 | COc1cccc(CN(C)Cc2nc(Cc3ccccc3Cl)no2)c1 | -26.5% | inactive | 24.2%
18 | CC(CCc1ccccc1)NC(=O)CCC1CCCC1 (stereo unspecified) | -8.51% | inactive | 4.55%
19 | CCNC(=O)C1(C)CCCN(Cc2cccc3ccccc23)C1 (stereo unspecified) | 1.55% | inactive | 69.8%
20 | CCS(=O)(=O)N1CCN(c2ccnc3cc(Cl)ccc23)CC1 | -3.73% | inactive | 61.1%
21 | Cc1ccc(-n2cc(CNCCN3CCOC3=O)c(-c3ccc(F)cc3)n2)cc1 | -3.42% | inactive | 31.2%
22 | Cc1cc(C)cc(NS(=O)(=O)c2cc(C(=O)NCc3ccccn3)ccc2Cl)c1 | -24.9% | inactive | -5.16%
23 | CCn1c(COc2cccc(OC)c2)nnc1SCC(=O)Nc1cc(OC)ccc1OC | -38.2% | inactive | -20.2%
24 | C[C@@H]1CN([C@@H](C)CO)S(=O)(=O)c2ccc(Br)cc2O[C@H]1CN(C)C(=O)c1ccccc1 | -2.07% | inactive | –

Row | Compound | activity change [1] | outcome [1] | activity change [2]
25 | C[C@@H]1CCCCO[C@H](CN(C)C)[C@@H](C)CN([C@H](C)CO)C(=O)c2cc(NC(=O)Nc3cccc4ccccc34)ccc2O1 | 8.4% | inactive | 44.4%
26 | O=C(C[n+]1cc(-c2ccc(F)cc2)n2c1CCC2)c1cccs1 | 2.39% | inactive | 21.5%
27 | C[C@H](CO)N1C[C@H](C)[C@H](CN(C)C(=O)Nc2ccc3c(c2)OCO3)Oc2c(NC(=O)Nc3ccccc3)cccc2C1=O | -5.63% | inactive | 44%
28 | Cc1ccc2oc(=O)n(CCCOc3ccccc3C)c2c1 | -15.8% | inactive | -0.57%
29 | COc1ccc(CN2CCC3CC2c2cc(Cl)ccc23)cc1 (stereo unspecified) | -30.7% | inactive | -4.61%
30 | NS(=O)(=O)c1cc(C(=O)OCC(=O)Nc2ccccc2[N+](=O)[O-])ccc1Cl | -8.81% | inactive | 1.48%
31 | CC(=O)Oc1ccc(N(c2ccccc2)S(=O)(=O)c2ccc(C)cc2)cc1 | -32.3% | inactive | –
32 | COc1ccc(NC(=O)Nc2cccc3c2O[C@H](CN(C)S(=O)(=O)c2ccc(Cl)cc2)[C@@H](C)CN([C@@H](C)CO)C3=O)cc1 | -2.69% | inactive | -5.12%
33 | O=C(O)c1ccccc1Nc1cc(Cl)c2nonc2c1[N+](=O)[O-] | -25.7% | inactive | –
34 | C[C@@H]1CCCCO[C@H](CN(C)C)[C@H](C)CN([C@@H](C)CO)C(=O)c2cc(NC(=O)Nc3cccc4ccccc34)ccc2O1 | 4.86% | inactive | 1.63%
35 | COc1ccc(C#Cc2ccc([C@@H]3[C@@H](CO)N4CCCCN(C(=O)Nc5ccc(F)cc5)C[C@H]34)cc2)cc1 | -49.7% | inactive | 97.4%
36 | Cc1cccc(Oc2ccc(NC(=O)c3ccccc3C(=O)O)cc2)c1 | -16.2% | inactive | –
37 | CCOCC(=O)Nc1c(C(=O)Nc2ccc3c(c2)OCCO3)oc2ccccc12 | -44.7% | inactive | 4.56%
38 | COc1cc2c(c(OC)c1OC)C(c1ccc3c(c1)OCO3)CC(=O)O2 (stereo unspecified) | -14.3% | inactive | 37.2%
39 | CCC(C)c1ccccc1NC(=O)c1cccc(-n2cnnn2)c1 (stereo unspecified) | -13.9% | inactive | -4.87%
40 | CN(C)CCCN(C(=O)CCOc1ccccc1)c1nc2c(F)cccc2s1 | -10.6% | inactive | -7.27%
41 | CC(NC(=O)c1ccc(CS(=O)(=O)c2ccc(Cl)cc2)o1)c1ccc2c(c1)OCCO2 (stereo unspecified) | -24.9% | inactive | 17.5%
42 | NS(=O)(=O)c1ccc(NC(=O)c2cc(Cl)sc2Cl)cc1 | 0.867% | inactive | 13.3%
43 | CC(C)(CC(=O)O)CC(=O)NCc1c(Cl)cccc1Sc1ccc(Cl)cc1 | -12.9% | inactive | –
44 | C[C@H]1CN([C@@H](C)CO)C(=O)c2c(c3ccccc3n2C)-c2ccccc2CO[C@@H]1CN(C)Cc1ccncc1 | -20.6% | inactive | -32.1%
45 | CCCCc1n(CC(=O)c2ccc(Cl)cc2)c2ccccc2[n+]1C | -11.8% | inactive | 5.85%
46 | Cc1noc(C)c1NC(=O)Nc1ccc2c(c1)C(=O)N([C@H](C)CO)C[C@H](C)[C@H](CN(C)C(=O)Nc1ccc3c(c1)OCO3)OCCCC[C@H](C)O2 | -22% | inactive | -9.02%
47 | Cc1cccc(-c2ccc([C@H]3[C@@H](CO)N4CCCCN(S(=O)(=O)c5ccccc5C)C[C@@H]34)cc2)c1 | -22.4% | inactive | 18.9%

Reference: PubChem BioAssay AID977622 (Broad Institute, 2014)
